# The supplement of paper PMC10849652
# About 7,900 targets were measured; listed, in parts, are those with a hit and a random draw of the rest. About 0.6% of all pairs of compound and target were hits.
# Compound: C1=CC=C(C=C1)[C@H](COC2=CC3=C(C=C2)NC(=O)N3)NC(=O)C4=CC=CN(C4=O)CC5=CC(=C(C=C5)F)F
# Assay: log2 fold change, soluble protein after heating vs DMSO (PISA); higher = thermal stabilisation; K562 cells, 10 uM, 30 min; active = over 0.2 and 3.5 SD of the protein, either way, in both replicates (recomputed)
# Outline: (§1)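 K562 cells at 2×10^6 cells/mL were exposed to 10 μM compound for 30 min, then aliquots were heated for 3 min across 48°C-58°C, pooled, and extracted in PBS containing 0.5% NP-40 at 4°C. The supernatant after 21,000xg for 90 min was taken as soluble protein and measured by TMTpro 16plex LC-MS/MS with channel sums equalised. Thermal stability is reported relative to control samples, with values from duplicates. Fold changes are given on a log2 scale.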
# Chain of UniProt Q5M775 (Q5M775 whole entry, looked up): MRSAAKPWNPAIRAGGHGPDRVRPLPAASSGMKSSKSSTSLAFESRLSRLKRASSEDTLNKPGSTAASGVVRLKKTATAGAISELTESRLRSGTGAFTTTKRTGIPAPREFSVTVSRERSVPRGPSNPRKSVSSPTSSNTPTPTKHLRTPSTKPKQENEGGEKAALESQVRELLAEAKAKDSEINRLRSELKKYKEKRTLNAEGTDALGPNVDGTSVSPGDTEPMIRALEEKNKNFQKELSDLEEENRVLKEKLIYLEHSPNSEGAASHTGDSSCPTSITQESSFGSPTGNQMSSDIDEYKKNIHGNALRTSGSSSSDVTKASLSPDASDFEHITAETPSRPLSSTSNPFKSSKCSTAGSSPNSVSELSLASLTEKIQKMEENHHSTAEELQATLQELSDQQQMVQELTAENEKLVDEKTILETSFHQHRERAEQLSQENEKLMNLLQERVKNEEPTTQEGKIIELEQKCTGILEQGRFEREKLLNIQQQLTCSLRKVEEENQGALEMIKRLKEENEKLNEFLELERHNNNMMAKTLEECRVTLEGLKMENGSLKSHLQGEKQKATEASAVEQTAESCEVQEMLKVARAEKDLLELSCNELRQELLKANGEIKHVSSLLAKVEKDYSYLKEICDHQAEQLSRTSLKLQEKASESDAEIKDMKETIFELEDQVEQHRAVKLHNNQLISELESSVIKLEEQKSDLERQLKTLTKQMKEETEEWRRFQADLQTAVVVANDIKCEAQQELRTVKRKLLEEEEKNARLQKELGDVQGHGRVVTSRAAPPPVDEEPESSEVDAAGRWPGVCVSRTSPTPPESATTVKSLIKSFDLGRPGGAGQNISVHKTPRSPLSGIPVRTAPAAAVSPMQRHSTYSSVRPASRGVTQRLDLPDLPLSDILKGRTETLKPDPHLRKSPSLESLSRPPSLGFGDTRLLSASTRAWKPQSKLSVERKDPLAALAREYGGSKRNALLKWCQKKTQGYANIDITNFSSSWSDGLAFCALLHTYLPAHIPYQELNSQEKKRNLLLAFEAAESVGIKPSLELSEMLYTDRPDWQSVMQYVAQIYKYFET
# Chain of UniProt Q969X1 (Q969X1 whole entry, looked up): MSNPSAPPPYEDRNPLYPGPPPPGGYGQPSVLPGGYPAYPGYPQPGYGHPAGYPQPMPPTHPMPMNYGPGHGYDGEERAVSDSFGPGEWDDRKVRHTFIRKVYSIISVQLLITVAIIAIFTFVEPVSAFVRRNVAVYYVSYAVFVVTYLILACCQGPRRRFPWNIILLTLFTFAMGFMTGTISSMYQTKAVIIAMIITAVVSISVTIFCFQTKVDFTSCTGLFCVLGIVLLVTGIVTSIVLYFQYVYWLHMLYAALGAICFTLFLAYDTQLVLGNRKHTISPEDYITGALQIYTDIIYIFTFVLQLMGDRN
# Chain of UniProt Q9H254 (Q9H254 whole entry, looked up): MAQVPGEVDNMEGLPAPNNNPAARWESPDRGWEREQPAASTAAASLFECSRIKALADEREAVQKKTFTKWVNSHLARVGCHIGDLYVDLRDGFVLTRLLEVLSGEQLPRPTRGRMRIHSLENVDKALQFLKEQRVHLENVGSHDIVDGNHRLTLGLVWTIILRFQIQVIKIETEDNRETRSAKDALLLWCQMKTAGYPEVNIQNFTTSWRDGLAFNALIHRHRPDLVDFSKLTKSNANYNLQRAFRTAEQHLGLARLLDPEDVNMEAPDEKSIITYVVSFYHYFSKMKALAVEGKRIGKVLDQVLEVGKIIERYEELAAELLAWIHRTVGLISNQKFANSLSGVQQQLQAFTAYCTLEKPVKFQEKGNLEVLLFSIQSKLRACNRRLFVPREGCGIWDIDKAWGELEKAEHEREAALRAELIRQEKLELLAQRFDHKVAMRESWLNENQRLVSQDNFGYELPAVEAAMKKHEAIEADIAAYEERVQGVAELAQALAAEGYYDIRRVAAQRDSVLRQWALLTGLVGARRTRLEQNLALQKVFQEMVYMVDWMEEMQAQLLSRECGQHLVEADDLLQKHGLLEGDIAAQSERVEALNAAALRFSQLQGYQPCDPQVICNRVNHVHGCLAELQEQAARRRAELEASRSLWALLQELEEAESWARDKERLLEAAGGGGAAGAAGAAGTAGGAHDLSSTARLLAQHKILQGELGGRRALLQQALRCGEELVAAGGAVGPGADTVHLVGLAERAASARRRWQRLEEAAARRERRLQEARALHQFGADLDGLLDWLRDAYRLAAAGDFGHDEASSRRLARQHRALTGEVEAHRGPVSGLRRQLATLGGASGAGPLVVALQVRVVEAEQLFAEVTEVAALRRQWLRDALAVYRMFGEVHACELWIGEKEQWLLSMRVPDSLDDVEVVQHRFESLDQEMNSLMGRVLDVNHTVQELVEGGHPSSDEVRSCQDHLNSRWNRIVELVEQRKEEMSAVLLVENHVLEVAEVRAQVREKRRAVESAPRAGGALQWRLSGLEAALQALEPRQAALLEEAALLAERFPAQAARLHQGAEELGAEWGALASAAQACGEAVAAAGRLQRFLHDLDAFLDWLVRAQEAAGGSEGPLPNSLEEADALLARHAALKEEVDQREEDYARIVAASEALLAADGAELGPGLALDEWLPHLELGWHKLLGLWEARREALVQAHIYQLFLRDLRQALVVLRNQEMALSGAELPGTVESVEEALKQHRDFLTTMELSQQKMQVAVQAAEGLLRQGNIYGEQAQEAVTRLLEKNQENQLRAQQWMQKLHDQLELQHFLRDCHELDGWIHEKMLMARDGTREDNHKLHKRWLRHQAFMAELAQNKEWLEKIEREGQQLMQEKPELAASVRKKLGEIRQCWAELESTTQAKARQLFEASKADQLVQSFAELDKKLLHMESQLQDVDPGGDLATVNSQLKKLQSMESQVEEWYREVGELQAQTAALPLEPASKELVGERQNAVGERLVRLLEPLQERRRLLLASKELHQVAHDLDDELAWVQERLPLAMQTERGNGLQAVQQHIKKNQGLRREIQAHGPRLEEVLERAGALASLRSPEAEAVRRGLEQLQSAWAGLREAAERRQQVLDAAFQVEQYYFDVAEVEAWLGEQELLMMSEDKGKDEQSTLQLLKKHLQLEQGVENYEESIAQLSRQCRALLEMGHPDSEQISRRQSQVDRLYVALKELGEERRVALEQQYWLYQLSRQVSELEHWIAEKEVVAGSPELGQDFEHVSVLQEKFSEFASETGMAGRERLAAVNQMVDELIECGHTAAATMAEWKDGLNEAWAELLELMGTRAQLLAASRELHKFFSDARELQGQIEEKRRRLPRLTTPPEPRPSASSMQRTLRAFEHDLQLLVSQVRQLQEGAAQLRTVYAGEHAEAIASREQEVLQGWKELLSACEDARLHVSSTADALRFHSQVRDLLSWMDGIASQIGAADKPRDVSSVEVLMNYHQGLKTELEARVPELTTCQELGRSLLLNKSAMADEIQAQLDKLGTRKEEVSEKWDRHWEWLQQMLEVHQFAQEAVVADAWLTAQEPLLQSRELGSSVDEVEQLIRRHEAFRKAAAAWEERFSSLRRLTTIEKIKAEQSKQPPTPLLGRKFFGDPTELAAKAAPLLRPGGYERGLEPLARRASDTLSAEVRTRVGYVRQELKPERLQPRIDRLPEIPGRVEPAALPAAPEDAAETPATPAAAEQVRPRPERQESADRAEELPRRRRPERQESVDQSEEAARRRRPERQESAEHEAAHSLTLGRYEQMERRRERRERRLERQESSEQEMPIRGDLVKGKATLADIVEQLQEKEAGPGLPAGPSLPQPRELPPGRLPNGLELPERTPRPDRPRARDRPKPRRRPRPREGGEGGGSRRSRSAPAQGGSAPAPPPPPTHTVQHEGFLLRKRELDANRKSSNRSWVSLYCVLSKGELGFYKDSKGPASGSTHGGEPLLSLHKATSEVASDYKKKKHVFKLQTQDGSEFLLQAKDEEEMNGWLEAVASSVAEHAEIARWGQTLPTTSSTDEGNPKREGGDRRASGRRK
# Chain of UniProt P35610 (P35610 whole entry, looked up): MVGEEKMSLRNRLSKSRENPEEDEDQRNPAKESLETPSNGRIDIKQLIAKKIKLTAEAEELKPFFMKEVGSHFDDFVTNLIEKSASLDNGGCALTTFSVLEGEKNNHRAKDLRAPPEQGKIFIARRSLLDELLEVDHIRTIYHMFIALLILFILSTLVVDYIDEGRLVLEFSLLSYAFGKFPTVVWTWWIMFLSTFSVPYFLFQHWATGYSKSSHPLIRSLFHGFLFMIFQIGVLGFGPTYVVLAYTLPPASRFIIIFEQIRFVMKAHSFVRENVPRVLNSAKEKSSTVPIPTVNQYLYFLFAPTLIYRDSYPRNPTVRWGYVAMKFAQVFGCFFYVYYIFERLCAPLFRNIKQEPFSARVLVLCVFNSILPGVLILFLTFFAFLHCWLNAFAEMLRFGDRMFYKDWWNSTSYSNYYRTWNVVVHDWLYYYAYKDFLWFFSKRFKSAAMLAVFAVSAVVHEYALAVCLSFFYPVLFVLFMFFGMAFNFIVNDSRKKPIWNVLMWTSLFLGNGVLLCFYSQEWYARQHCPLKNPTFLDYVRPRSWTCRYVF
# Chain of UniProt O60749 (O60749 whole entry, looked up): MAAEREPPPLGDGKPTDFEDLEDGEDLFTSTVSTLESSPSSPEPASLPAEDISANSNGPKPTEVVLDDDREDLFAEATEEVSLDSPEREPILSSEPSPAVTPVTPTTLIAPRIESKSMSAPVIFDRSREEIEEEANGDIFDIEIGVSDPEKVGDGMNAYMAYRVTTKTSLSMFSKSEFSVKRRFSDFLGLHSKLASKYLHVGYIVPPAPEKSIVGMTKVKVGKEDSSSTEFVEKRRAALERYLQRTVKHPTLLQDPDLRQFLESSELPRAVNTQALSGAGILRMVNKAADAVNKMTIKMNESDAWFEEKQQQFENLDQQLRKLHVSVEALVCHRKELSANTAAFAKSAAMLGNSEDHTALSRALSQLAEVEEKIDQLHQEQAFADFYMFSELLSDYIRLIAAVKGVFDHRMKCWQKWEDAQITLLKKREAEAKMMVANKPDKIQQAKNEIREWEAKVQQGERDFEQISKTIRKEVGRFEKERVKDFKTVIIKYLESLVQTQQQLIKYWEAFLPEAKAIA
row,Target,log2 fold change
1,SRPRA (UniProt P08240),0.001 (inactive)
2,SSB (UniProt P05455),-0.02 (inactive)
3,TBCD (UniProt Q9BTW9),-0.028 (inactive)
4,TIPRL (UniProt O75663),-0.078 (inactive)
5,STAT5B (UniProt P51692),0.036 (inactive)
6,SOAT1 (UniProt P35610),-0.023 (inactive)
7,SPG11 (UniProt Q96JI7),0.095 (inactive)
8,STK25 (UniProt O00506),-0.022 (inactive)
9,SREBF1 isoform 4 (UniProt P36956),0.026 (inactive)
10,TAX1BP1 (UniProt Q86VP1),-0.008 (inactive)
11,THRAP3 (UniProt Q9Y2W1),0.09 (inactive)
12,SYNE1 (UniProt Q8NF91),-0.009 (inactive)
13,SPECC1 (UniProt Q5M775),-0.017 (inactive)
14,SLC38A7 (UniProt Q9NVC3),0.021 (inactive)
15,STK38 (UniProt Q15208),-0.08 (inactive)
16,SLIRP (UniProt Q9GZT3),-0.038 (inactive)
17,SRSF10 (UniProt O75494),0.001 (inactive)
18,SMDT1 (UniProt Q9H4I9),0.031 (inactive)
19,SUPT5H (UniProt O00267),-0.05 (inactive)

row,Target,log2 fold change
1,TJP2 isoform 7 (UniProt Q9UDY2),-0.03 (inactive)
2,TBK1 (UniProt Q9UHD2),-0.014 (inactive)
3,SSRP1 (UniProt Q08945),-0.027 (inactive)
4,TATDN2 (UniProt Q93075),-0.044 (inactive)
5,SNX2 (UniProt O60749),-0.015 (inactive)
6,SPIRE1 (UniProt Q08AE8),0.079 (inactive)
7,TBC1D24 (UniProt Q9ULP9),-0.108 (inactive)
8,SPTBN4 (UniProt Q9H254),-0.058 (inactive)
9,SMPD4 isoform 4 (UniProt Q9NXE4),-0.094 (inactive)
10,STK4 (UniProt Q13043),-0.008 (inactive)
11,SUMO1 (UniProt P63165),-0.004 (inactive)
12,SMARCE1 (UniProt Q969G3),-0.156 (inactive)
13,STK17B (UniProt O94768),0.043 (inactive)
14,SP3 (UniProt Q02447),0.018 (inactive)
15,SMCHD1 (UniProt A6NHR9),0.129 (inactive)
16,SUPT16H (UniProt Q9Y5B9),-0.238 (inactive)
17,TMBIM1 (UniProt Q969X1),0.024 (inactive)
18,SOX5 (UniProt P35711),-0.033 (inactive)

# Compound: CC1=C(SC2=C1C(=N[C@H](C3=NN=C(N32)C)CC(=O)N)C4=CC=C(C=C4)Cl)C
# Assay: as above
# Outline: as §1
row,Target,log2 fold change
1,SRPRA (UniProt P08240),-0.032 (inactive)
2,SSB (UniProt P05455),0.088 (inactive)
3,TBCD (UniProt Q9BTW9),0.03 (inactive)
4,TIPRL (UniProt O75663),0.07 (inactive)
5,STAT5B (UniProt P51692),0.08 (inactive)
6,SOAT1 (UniProt P35610),0.037 (inactive)
7,SPG11 (UniProt Q96JI7),0.05 (inactive)
8,STK25 (UniProt O00506),0.111 (inactive)
9,TAX1BP1 (UniProt Q86VP1),0.09 (inactive)
10,THRAP3 (UniProt Q9Y2W1),0.193 (inactive)
11,SYNE1 (UniProt Q8NF91),0.24 (inactive)
12,SPECC1 (UniProt Q5M775),-0.087 (inactive)
13,SLC38A7 (UniProt Q9NVC3),-0.031 (inactive)
14,STK38 (UniProt Q15208),0.045 (inactive)
15,SLIRP (UniProt Q9GZT3),-0.073 (inactive)
16,SRSF10 (UniProt O75494),-0.475 (inactive)
17,SMDT1 (UniProt Q9H4I9),0.018 (inactive)
18,SUPT5H (UniProt O00267),0.109 (inactive)

row,Target,log2 fold change
1,TJP2 isoform 7 (UniProt Q9UDY2),0.084 (inactive)
2,TBK1 (UniProt Q9UHD2),0.007 (inactive)
3,SSRP1 (UniProt Q08945),0.023 (inactive)
4,TATDN2 (UniProt Q93075),-0.067 (inactive)
5,SNX2 (UniProt O60749),0.069 (inactive)
6,SPIRE1 (UniProt Q08AE8),0.002 (inactive)
7,TBC1D24 (UniProt Q9ULP9),0.152 (inactive)
8,SPTBN4 (UniProt Q9H254),-0.083 (inactive)
9,SMPD4 isoform 4 (UniProt Q9NXE4),0.031 (inactive)
10,STK4 (UniProt Q13043),0.088 (inactive)
11,SUMO1 (UniProt P63165),-0.097 (inactive)
12,SMARCE1 (UniProt Q969G3),-0.002 (inactive)
13,SP3 (UniProt Q02447),-0.024 (inactive)
14,SMCHD1 (UniProt A6NHR9),0.141 (inactive)
15,SUPT16H (UniProt Q9Y5B9),0.023 (inactive)
16,TMBIM1 (UniProt Q969X1),0.206 (inactive)
17,SOX5 (UniProt P35711),0.005 (inactive)
